Inhibition data for 28 compounds are collected here from PubChem BioAssay AID777 (Sanford-Burnham Center for Chemical Genomics, 2007).

The structures appear in SMILES notation. Out of some 96,000 compounds screened, about 19,000 (20%) were called active.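 How the source made its calls: active means blocking of liver enzyme CYP2C9 beyond about 50% at 5 µM (limit read from the data); inactive means the rest.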 A selection follows.

The target of this assay is Cytochrome P450 2C9 (Homo sapiens) (UniProt P11712). As to the kind of experiment: blockers of cytochrome P450 2C9 activity – biochemical, luminescence, ADME assay, primary screen (AID 777). The following applies: CYP2C9 Supersomes, luciferin-H conversion, at 5 µM, active compounds read high.
Sequence of Cytochrome P450 2C9 (Homo sapiens) (P11712 whole entry, looked up): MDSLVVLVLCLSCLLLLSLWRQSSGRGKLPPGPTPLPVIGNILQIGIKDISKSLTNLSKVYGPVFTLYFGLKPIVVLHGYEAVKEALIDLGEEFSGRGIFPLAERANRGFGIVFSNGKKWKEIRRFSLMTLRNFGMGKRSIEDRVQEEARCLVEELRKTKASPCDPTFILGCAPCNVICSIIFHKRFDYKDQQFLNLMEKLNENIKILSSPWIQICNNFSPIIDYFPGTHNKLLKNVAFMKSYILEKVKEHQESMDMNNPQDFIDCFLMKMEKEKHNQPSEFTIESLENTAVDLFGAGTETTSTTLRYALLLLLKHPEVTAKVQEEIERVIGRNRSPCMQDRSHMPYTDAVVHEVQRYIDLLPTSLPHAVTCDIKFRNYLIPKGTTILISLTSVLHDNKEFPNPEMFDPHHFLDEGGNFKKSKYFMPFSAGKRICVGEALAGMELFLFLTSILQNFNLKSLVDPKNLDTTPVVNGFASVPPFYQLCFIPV
For `N#CCSc1nc2ccccc2c(=O)n1-c1ccccc1`, the inhibition was 30.4% (inactive).
The result for `CC1CN(c2cc(=O)n(-c3cccc(Br)c3)c(=O)[nH]2)CC(C)O1` (stereo not drawn) reads -3.4% (inactive); that for `O=C(C1CCN(S(=O)(=O)c2cccs2)CC1)N1CCCCCC1`, 34.9% (inactive); that for `Fc1ccccc1/C=C1\CCCC2=C1Nc1ncnn1C2c1ccccc1F` (stereo not drawn), 43.9% (inactive).
Take `O=C(Nc1nccs1)c1cc(S(=O)(=O)N2CCOCC2)c(Cl)cc1Cl`: the inhibition was 15.1% (inactive).
For `COC(=O)c1ccccc1NC(=O)c1ccccc1NS(C)(=O)=O`, the inhibition is 80.6% (active).
Consider `COc1ccc(-c2cc3n(n2)CCc2nc4ccccc4n2-3)cc1`, for which the inhibition is -8.6% (inactive).
`Cc1ccccc1OC/C(O)=C(\C#N)c1nc2ccccc2[nH]1`: the inhibition is 45.5% (inactive).
The result for `CCOc1ccc2nc(NC(=O)CSc3nc4c(c(=O)n(C)c(=O)n4C)n3CC)sc2c1` reads 52.2% (active); that for `CN(C)/C=C1\C=C(c2ccccc2)OC1=O`, -1.5% (inactive); that for `O=C(O)CCC(=O)N(Cc1cccs1)Cc1cccs1`, 31.5% (inactive).
The value for `COc1ccc(C2=NOC(C(=O)NCc3ccco3)C2)cc1OC` (stereo not drawn) was -31.2% (inactive).
With `Cn1c(=O)n(C)c2cc(/C=N/NC(=O)c3cccc(Br)c3)ccc21`, the inhibition was -21.3% (inactive).
Take `O=C(COc1ccc(/C=N/NS(=O)(=O)c2ccccc2)cc1)NCCc1ccccc1`: the inhibition is 5.3% (inactive).
Regarding `CCOc1ccc(N(CC(=O)NCc2ccc(OC)cc2)S(=O)(=O)c2c(C)noc2C)cc1`, the inhibition is 3.9% (inactive).
On to `O=C(Nc1cccc(NC(=O)N2CCN(c3ccccc3)CC2)c1)N1CCN(c2ccccc2)CC1`, for which the inhibition is 54% (active).
Take `COc1ccc(N2C(=O)CC(N3CCC(C(N)=O)CC3)C2=O)cc1` (stereo not drawn): the inhibition was -20.9% (inactive).
The result for `Cc1oc(-c2ccccc2Cl)[n+]([O-])c1C` reads 7.1% (inactive); that for `CCCOP(=O)(c1ccc(N(C)C)cc1)C(O)c1cc(OC)c(OC)c(OC)c1` (stereo not drawn), -3.1% (inactive).
As for `O=C(CCCCn1c(=O)[nH]c2ccccc2c1=O)NCc1ccc2c(c1)OCO2`, the inhibition was 69% (active).
On to `NC(=O)C1CCN(C(=O)c2ccc(-c3ccccc3)cc2)CC1`, for which the inhibition is -10.3% (inactive).
With `Cc1ccccc1NC(=O)c1ccccc1NS(=O)(=O)c1cccc2cccnc12`, the inhibition was 45.1% (inactive).
The result for `S=c1[nH]nc(-c2ccc(Cl)cc2)n1CC1CCCO1` (stereo not drawn) reads 15.7% (inactive); that for `O=C(COC(=O)c1ccc(Oc2ccccc2)cc1)Nc1nnc(-c2ccccc2)o1`, 89.1% (active).
Consider `Cc1ccc(C)c(NC(=O)C2Cc3ccccc3CN2C(=O)OCc2ccccc2)c1` (stereo not drawn), for which the inhibition is 65% (active).
With `COC(=O)c1sc2ncccc2c1OCc1ccc(Cl)cc1Cl`, the inhibition is 9.3% (inactive).
Turning to `CCOc1ccc(OCc2ccc(C(=O)Nc3cccc(C)n3)o2)cc1`, the inhibition is 40.9% (inactive).
The value for `CC(Sc1sc(=S)sc1SC(C)C(=O)O)C(=O)O` (stereo not drawn) was 10.2% (inactive).
